Compounds without any hit were thinned out: in the full panel of roughly 79,000, 15% have a hit. The source made the active and inactive calls. Rule as the data show it: active = growth inhibition above about 70%; inactive = the rest.
Tests used:
[1] = NCI Yeast Anticancer Drug Screen. Data for the rad50 strain (AID 155);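 also: 0% = growth of vehicle-only cultures of the same strain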; conditions: S. cerevisiae rad50 strain growth inhibition; at 50.0 µM; hits give high values
Outline: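 Inhibition values express reduced yeast growth in compound-treated cultures relative to vehicle-treated controls.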

[2] = NCI Yeast Anticancer Drug Screen. Data for the mec2-1 strain (AID 157); conditions: S. cerevisiae mec2-1 strain, at 50.0 µM, hits give high values
Outline: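 Yeast mec2-1 mutant treated with compound. Readout: growth inhibition vs vehicle controls.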

[3] = NCI Yeast Anticancer Drug Screen. Data for the sgs1 mgt1 strain (AID 161);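 also: 0% = growth of cultures given vehicle only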; conditions: S. cerevisiae sgs1 mgt1 strain, at 50.0 µM, hits give high values
Outline: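 Inhibition of yeast growth, normalised to vehicle-treated controls, is reported for a strain bearing genetic alterations in DNA damage repair.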

[4] = NCI Yeast Anticancer Drug Screen. Data for the cln2 rad14 strain (AID 165);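 also: 0% = growth equal to vehicle treated cultures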; conditions: S. cerevisiae cln2 rad14 strain, at 50.0 µM, hits give high values
Outline: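 cln2 rad14 yeast strain; compound exposure; growth inhibition read vs vehicle controls.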

[5] = NCI Yeast Anticancer Drug Screen. Data for the bub3 strain (AID 167); conditions: S. cerevisiae bub3 mutant strain, at 50.0 µM, hits give high values
Outline: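 Steps: expose the mutant yeast strain to compound; grow alongside vehicle-treated cultures; measure growth; express inhibition against the vehicle cultures.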

[6] = NCI Yeast Anticancer Drug Screen. Data for the mlh1 rad18 strain (AID 175); conditions: S. cerevisiae mlh1 rad18 strain growth inhibition; at 50.0 µM; hits give high values
Outline: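 Yeast w/ defined DNA-repair lesions; compound exposure; growth vs vehicle controls → % inhibition.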

Measured: growth inhibition

NC(=O)C1C(=O)NC(=O)C1=O (stereo unspecified)
inactive: [1] -21.5% | [2] -17.9% | [3] -8.75% | [4] -7.7% | [5] -9.75% | [6] -22.4%

CCc1cccc(C)c1N1C(=O)C(=O)C(c2nc3ccccc3o2)C(=O)C1=O
inactive: [1] 33.8% | [2] 17.9% | [3] 19.7% | [4] 16% | [5] -4.55% | [6] 34.5%

Cc1ccc(NC(=O)C(=O)C(C(=O)c2ccc3ccccc3c2)C2OC(=O)c3ccccc32)c(C)c1 (stereo unspecified)
inactive: [1] 45.6% | [2] 26.6% | [3] 32.9% | [4] 11.2% | [5] 34.9% | [6] 62.2%

Cc1ccc(S(=O)(=O)OC(c2ccccc2)C(F)(F)F)cc1 (stereo unspecified)
inactive: [1] -4.05% | [2] -15.6% | [3] -7.2% | [4] 6.9% | [5] 2.9% | [6] 2.85%

Oc1cc2c(cc1C(c1ccc3c(c1)OCO3)N1CCCC1)OCO2 (stereo unspecified)
inactive: [1] -4.9% | [2] -9.35% | [3] 8.25% | [4] -27.6% | [5] 19.8% | [6] 28.4%

C#CCN(Cc1ccc2nc(-c3ccccc3)c(N)nc2c1)c1cc(OC)c(OC)c(OC)c1
inactive: [1] -0.75% | [2] 5.25% | [3] 31.8% | [4] 16.1% | [5] 14.7% | [6] 30.1%

CSC#CC(Sc1c(Cl)c(Cl)c(Cl)c(Cl)c1Cl)=C(Sc1c(Cl)c(Cl)c(Cl)c(Cl)c1Cl)Sc1c(Cl)c(Cl)c(Cl)c(Cl)c1Cl
inactive: [1] 2.55% | [2] -0.8% | [3] -1.7% | [4] -3.6% | [5] -0.6% | [6] -15.5%

COC1CCC(/C(C#N)=C/C2CCC(OC)C(OC)C2)CC1 (stereo unspecified)
active: [1] 77.1% | [3] 77.7%
inactive: [2] 66.8% | [4] -8.7% | [5] 68.8% | [6] 63%

Cc1nn(-c2ccccc2)c2oc3ccccc3c(=O)c12
inactive: [1] -25.6% | [2] -7.4% | [3] -35.5% | [4] -29.5% | [5] -20.9% | [6] -31.1%

N#CC(C#N)=NO (tested in a mixture with another compound)
inactive: [1] 11.8% | [2] 6.6% | [3] -7.7% | [4] -0.75% | [5] 5.3% | [6] 5.75%

CCCCCCCCCCCCCC(=O)Oc1ccc([N+](=O)[O-])cc1
inactive: [1] -2.65% | [2] 0.05% | [3] -13.1% | [4] 11.2% | [5] -9.2% | [6] 14.4%

Cc1nc(-c2nc(C)c(C(=O)NNC(=O)C[n+]3ccccc3)s2)sc1C(=O)NNC(=O)C[n+]1ccccc1
inactive: [1] 21.9% | [2] 10.6% | [3] 52% | [4] -20.9% | [5] 0.2% | [6] 14.4%

O=C(O)CN(CC(=O)O)Cc1ccccc1
inactive: [1] -22.3% | [2] 8.7% | [3] 6.8% | [4] -71.4% | [5] 7.9% | [6] 4.2%

O=C(Nc1ccccc1CCl)Nc1ccccc1CCl
inactive: [1] -30.9% | [2] -26.4% | [3] -15.8% | [4] 0.7% | [5] -23.2% | [6] -28.8%

CN1C(=O)CC2(C)c3cc(O)ccc3N(C)C12 (stereo unspecified)
inactive: [1] 53.6% | [2] 30.1% | [3] 54.5% | [4] 64.3% | [5] 32.6% | [6] -81.7%

O=c1ccn(/C=C\c2nc3ccccc3[nH]c2=O)c(=S)[nH]1
inactive: [1] -37.8% | [2] -27.3% | [3] -35.9% | [4] 13.7% | [5] -17.5% | [6] -40.4%

O=S(=O)(O)c1cccc2c1oc1ccccc12
inactive: [1] 8.85% | [2] -37.4% | [3] -3.75% | [4] 19% | [5] -10.1% | [6] -19%

Cn1c(O)c2c(c1O)C(=Nc1ccccc1)c1ccccc1C2=O
active: [1] 89.2% | [2] 98.5% | [3] 93% | [4] 94.2% | [5] 98.6% | [6] 97.9%

CN(C)N1C(=C(C#N)C#N)C(c2ccccc2)CC1C#N (stereo unspecified)
inactive: [1] 9.55% | [2] 12.9% | [3] -22.8% | [4] 13.2% | [5] -25.8% | [6] -41.5%

CC12CCC(C(=O)n3c1nc1ccccc13)C(C)(C)O2 (stereo unspecified)
inactive: [1] 8.15% | [2] -6.85% | [3] -7.45% | [4] 4% | [5] 4.25% | [6] -12.3%

C[N+](C)=c1ccc2nc3ccc(N)cc3sc-2c1
inactive: [1] -84.8% | [2] -59.5% | [3] -43.6% | [4] -66.7% | [5] -79.8% | [6] -76.8%

CC(C)n1cnc2c(=O)[nH]c(=O)[nH]c21
inactive: [1] -9.55% | [2] -4.55% | [3] 9.25% | [4] -39.8% | [5] -5.2% | [6] 2.9%

CC1(C)C(=O)C(C)(C)C1=NN
inactive: [1] 7.5% | [2] 11.8% | [3] -4.45% | [4] 3% | [5] -4.9% | [6] 23.9%

CSc1c(C)c(C)nn1-c1ccccc1
inactive: [1] -8.35% | [2] -7.6% | [3] 9.45% | [4] -1.4% | [5] 1.35% | [6] -5.75%

CC(=O)N1CCc2[nH]c3ccccc3c2CC1
inactive: [1] 10.9% | [2] -7.05% | [3] -4.55% | [4] 21.8% | [5] -3.1% | [6] 16.2%

Cc1ccc(S(=O)(=O)N(CCO)CCCO)cc1
inactive: [1] -16.7% | [2] -43.3% | [3] -9.95% | [4] 5.1% | [5] -35.3% | [6] 1.7%

CCOC(=O)C(C)(C)C(=O)Nc1ccccc1
inactive: [1] 5.2% | [2] -7.6% | [3] -3.6% | [4] 24.9% | [5] 3.6% | [6] 5.7%

FC(F)(F)c1cccc(N=Cc2ccc(C=Nc3cccc(C(F)(F)F)c3)cc2)c1
inactive: [1] 10.4% | [2] -9.2% | [3] 13.3% | [4] 7.6% | [5] -9% | [6] 1.35%

Cc1ccc(S(=O)(=O)NC(CCC(=O)NN)C(=O)NN)cc1 (stereo unspecified)
inactive: [1] 9.55% | [2] 7.2% | [3] -15.2% | [4] 5.95% | [5] -1.8% | [6] -43.4%

O=C(Nc1nc2ccsc2s1)c1ccccc1
inactive: [1] -15.8% | [2] -3% | [3] -4% | [4] -34.9% | [5] -8% | [6] -10.8%

Cc1cccc(N=NC2Sc3nc4ccccc4n3C2=O)c1 (stereo unspecified)
inactive: [1] -16.9% | [2] -19.4% | [3] -20.1% | [4] -9.25% | [5] 2.25% | [6] 2.9%

Cc1ccccc1-n1c(C)nc(-c2ccccc2)cc1=O
inactive: [1] -23.4% | [2] -47.2% | [3] -4.9% | [4] 15.5% | [5] -9.4% | [6] 2.8%

Cc1ccc(Cl)cc1NC(=O)Oc1ccc(C(C)(C)C)cc1Br
inactive: [1] 54.3% | [2] 57.1% | [3] 11.7% | [4] 1.5% | [5] 19.9% | [6] 60.2%

O=C(O)/C=C/C(=O)Nc1ccc(C(=O)O)cc1
inactive: [1] 22.9% | [2] -27.3% | [3] 10.2% | [4] 7.6% | [5] -20.9% | [6] -3.7%

Oc1ccc(O)c(CCCCCc2cc(O)ccc2O)c1
active: [1] 76.3% | [5] 70.2% | [6] 97.7%
inactive: [2] 37.4% | [3] 66.5% | [4] 34.4%

C1CCN(/N=N/c2nn[nH]n2)CC1
inactive: [1] -2.3% | [2] 6.55% | [3] -2.8% | [4] -23% | [5] 3.9% | [6] -0.7%
